# An excerpt weighted towards active compounds, which were near 7.5% of everything screened.
# NPC1 prom act – activates the NPC1 promoter | hit rate 2.4% among 320,000 | Huh7 NPC1 promoter luciferase reporter, 24 h | AID 485313 | Potency, µM (highest dose often 9.22 µM), without a hit: top-dose activation, hits mostly activators; further: % of control where 0% means no effect; nearly all actives have a fitted effect of over 60% in size
#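 Huh7 cells stably carrying NPC1 promoter–luciferase, plated in Opti-MEM with 10% FBS for 2 h, were exposed to compound in DMSO for 24 h at 37 °C; luciferase reagent was added for 10 min and luminescence read.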
# Luc counter – counter-screen: inhibitors of Kinase-Glo firefly luciferase; hit rate 0.28% among 200,000; Potency, µM (doses to about 38.3 µM), for the others: top-dose activity change, negative = inhibition, usual class: inhibitors; Kinase-Glo luciferase, ATP luminescence, 8 min; Q27757; AID 1379; further: on the % scale 0 is the no-effect control and ±100 the full control effect; nearly all actives have a fitted effect of over 60% in size
#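 Luminescence was the read-out, taken after 8-minute incubation at ambient temperature. Luciferase turned over luciferin with 10 uM ATP in imidazole pH 7.2 buffer containing KCl, MgCl2, Tween 20 and BSA.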
# ELG1 genotoxic – genotoxicity induction in ELG1-luciferase HEK293T cells. HEK293T ELG1-luciferase reporter, luminescence, 16 h. Potency, µM (series often up to 46 µM), inactives show top-dose activity change, positive = activation, most hits filed as activators. hit rate 1.3% among 330,000; further: % of control where 0% means no effect; nearly all actives have a fitted effect of over 60% in size
#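 Reporter readout depends on ELG1 protein level, which increases with genetic stress. After 16 hr compound exposure at 37 °C, luciferase activity was quantified using ONE-Glo.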
# Rab9 prom act – activators of Rab9 promoter | Huh7 Rab9 promoter-luciferase reporter, luminescence, 24 h | Potency, µM (top dose mostly 9.22 µM), without a hit: at the top dose activation, negative = inhibition, hits mostly activators | hit rate 2.8% among 320,000 | AID 485297; further: % of control where 0% means no effect; nearly all actives have a fitted effect of over 60% in size
#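 Measured in stably transfected Huh7 cells bearing a Rab9 promoter–luciferase construct: 24 h compound treatment at 37 °C, followed by luminescence detection.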
# SMN2 splice enh – enhancers of SMN2 splice variant expression; HEK293 SMN2-luciferase splicing reporter, luminescence, 30-36 h; Potency, µM (titrated, usually from 46.1 µM), without a hit: top-dose activity change, positive = activation, usual class: activators; hit rate 2.8% among 210,000; AID 1458; further: % of control where 0% means no effect; nearly all actives have a fitted effect of over 55% in size
#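 HEK293 cells carry an SMN2 minigene-luciferase reporter in which exon 7 inclusion puts luciferase in frame. Cells were seeded at 2000 cells/well, attached for 10-12 hours, then exposed to compounds for 30-36 hours at 37C before ONE-Glo luminescence.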
# FLuc counter – inhibits or activates purified firefly luciferase, miR-21 counter-screen; P08659; purified FLuc, Km substrates, luminescence inhibition; Potency, µM (top dose mostly 57.5 µM), for inactives: at the highest dose activity change, negative = inhibition, hits mostly inhibitors; hit rate 6.9% among 360,000; AID 588342;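 further: plate controls were vehicle for no effect and reference inhibitor for full effect; nearly all actives have a fitted effect of over 55% in size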
# Target sequence (P08659 whole entry, looked up): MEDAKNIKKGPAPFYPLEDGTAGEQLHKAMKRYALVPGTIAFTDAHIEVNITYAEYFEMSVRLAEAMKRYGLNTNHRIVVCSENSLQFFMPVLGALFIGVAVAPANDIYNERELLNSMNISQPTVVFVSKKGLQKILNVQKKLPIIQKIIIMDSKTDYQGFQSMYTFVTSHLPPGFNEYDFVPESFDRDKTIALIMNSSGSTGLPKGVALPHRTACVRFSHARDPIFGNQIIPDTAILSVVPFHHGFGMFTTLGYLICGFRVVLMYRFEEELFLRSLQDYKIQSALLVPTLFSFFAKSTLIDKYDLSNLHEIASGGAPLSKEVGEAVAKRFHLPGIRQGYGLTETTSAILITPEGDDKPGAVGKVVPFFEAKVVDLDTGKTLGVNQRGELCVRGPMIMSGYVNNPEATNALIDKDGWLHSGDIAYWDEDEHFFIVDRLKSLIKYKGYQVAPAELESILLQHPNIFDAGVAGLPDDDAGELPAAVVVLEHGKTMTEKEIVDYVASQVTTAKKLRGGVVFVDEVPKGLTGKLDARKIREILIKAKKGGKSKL
#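 Purified P. pyralis luciferase (10nM final) with 10uM D-luciferin and 10uM ATP (Km levels) in 50mM Tris acetate pH 7.5, 10mM Mg acetate, 0.01% Tween-20, 0.05% BSA; qHTS 6-point titration, ~60 µM downward; luminescence read.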
# Starred values were filed as active, the others as inactive; ? = inconclusive; / = no result given; ! = not active in a repeat; [ ] = another dose, or the depositor's remark. The call rests on the fitted dose curve; in most records, active means well fitted curve in the direction sought with a large enough effect; inconclusive means small, poorly fitted or top-dose-only effect, or another doubt; inactive means no such curve, though single readings can be large; an effect the other way counts as inactive or inconclusive. Potency means the concentration at half of the fitted maximal effect.
SMILES,NPC1 prom act,Luc counter,ELG1 genotoxic,Rab9 prom act,SMN2 splice enh,FLuc counter
COc1cc(OC)cc(C(=O)Nc2cccc(-c3ccc4nncn4n3)c2)c1,-7%,3%,-4%,-9%,1%,0%
O=C(Nc1nnc(Cc2ccccc2F)s1)c1ccccc1Cl,1%,/,3%,6%,/,-3%
O=C(NC1CCCN(CCc2ccccc2)C1)C1CCCC1 (stereo not drawn),0%,/,1%,0%,/,0%
CC1CCc2c(sc(NC(=S)NC(=O)c3ccccc3)c2C#N)C1 (stereo not drawn),27%,/,14%,29%,/,?
Nc1ccc(C(=O)OCC(=O)c2cccc([N+](=O)[O-])c2)cc1,2%,-8%,9%,12%,-4%,24µM*
COc1ccc(CCNc2nc(-c3ccncc3)cs2)cc1OC,3%,/,-4%,0%,/,21µM*
Cc1ccc2nc(-c3ccc(NC(=O)C(C)N4C(=O)c5ccccc5C4=O)cc3)sc2c1 (stereo not drawn),?,2%,?,29%,11µM*,8.5µM*
Cc1cc(=O)oc2cc(NC(=O)c3cccc(F)c3)ccc12,?,/,13%,1.4µM*,/,-16%
CCN1C(=S)SC(=O)C1=C1C=C(C)N(CCO)C(C)=C1,1.3µM*,7%,5.2µM*,1.4µM*,-17%,7.6µM*
O=C(NCC1CCCO1)c1cn(Cc2ccccc2Cl)nc1-c1ccccc1 (stereo not drawn),-1%,/,-1%,2%,/,1%
C[C@H](CO)N1C[C@H](C)[C@@H](CN(C)S(C)(=O)=O)Oc2ccc(NC(=O)NC3CCCCC3)cc2C1=O,/,/,1%,/,/,/
O=C(Cn1c(=O)oc2ccccc21)Nc1ccc2c(c1)OCCO2,-3%,6%,0%,-5%,16%,-10%
CCCC=O,/,/,/,/,20%,/
Brc1ccc(-c2noc(-c3ccccn3)n2)o1,0.56µM*,/,?,0.45µM*,/,2.7µM*
CCCn1nnc(NC(=O)c2ccc3c(c2)OCO3)n1,2.8µM*,/,?,1.6µM*,/,19µM*
CCN(CC)C(CNC(=O)CSc1nnnn1-c1c(C)cccc1C)c1ccco1 (stereo not drawn),0%,/,1%,-2%,/,-2%
Cc1ccc(CCNC(=O)c2cccc(N3CCCC3=O)c2)cc1,18%,/,12%,29%,/,?
Cc1ccc(CN2Cc3cccc4c3[C@@H](CC2=O)[C@H](O)[C@H](O)C4)cc1,-5%,/,0%,-5%,/,4%
CC(Oc1ccc(Cl)cc1Cl)c1nc(-c2ccc(NC(=O)c3ccccn3)cc2)no1 (stereo not drawn),2.8µM*,-11%,?,?,?,9.5µM*
C=C(C)C1CC=C(C)/C(=N/NC(=O)COc2ccccc2Cl)C1 (stereo not drawn),1%,-2%,-7%,-8%,-24%,5%
Cc1ccc(C(=O)N(C)c2ccc(OCC(=O)N3c4ccc(C)cc4C4CN(C)CCC43)cc2)cc1 (stereo not drawn),27%,0%,?,?,11µM*,3µM*
Cc1c(C(=O)Nc2nccs2)oc2ccc(Br)cc12,/,/,9.2µM*,/,/,/
COc1ccc(/C=C2/C(=O)N(c3ccccc3)N=C2C)cc1Br,-7%,/,16%,-4%,/,13µM*
Oc1ccc2ccccc2c1SSc1c(O)ccc2ccccc12,5%[46.1 µM],/,/,1%[46.1 µM],/,/
C/C(O)=C/c1nc2ccccc2[nH]c1=O,-4%,2%,3%,-3%,-12%,1%
SMILES,NPC1 prom act,Luc counter,ELG1 genotoxic,Rab9 prom act,SMN2 splice enh,FLuc counter
COC(=O)c1ccc(CC(=O)c2nc3ccccc3s2)cc1,?,-9%,?,2.8µM*,1%[1.84 µM],3µM*
O=C(Nc1cccc(S(=O)(=O)N2CCOCC2)c1)c1cc2c(s1)CCC2,9%,0%,-7%,7%,-27%,15µM*
O=C(Nc1ccc2c(c1)OCO2)c1cc(-c2ccccc2Cl)on1,2.5µM*,/,9.2µM*,1.6µM*,/,5.4µM*
Cc1ccc(NC(=O)n2ncc3c(C)cccc32)c(C)c1,0.4µM*,/,?,0.32µM*,/,2.4µM*!
Cc1ccn2c(Nc3c(C)cccc3C)c(-c3ccc(Cl)s3)nc2c1,/,/,/,/,3%,-3%
COc1ccc(/C=C(\C#N)C(N)=O)c(OC)c1,/,-5%[7.66 µM],/,/,-2%[9.22 µM],/
